In the library only some 21% were active in any assay of this set; here they are far more common.
HCV inhibitor: HCV inhibition; AID 651820; Potency, µM (highest dose often 41.8 µM), without a hit: at the highest dose activity change, negative = inhibition, actives largely listed as inhibitors; 3.4% of 340,000 active; Huh7.5.1 HCVcc-Cre infection, luciferase reporter, 44 h; further: potency means the concentration at half of the fitted maximal effect; on the % scale 0 is the no-effect control and ±100 the full control effect
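Cells seeded at 1,000/well and cultured 4 h, then compounds added followed by HCVcc-Cre virus (~0.5 moi). After 44 h further culture, luciferase substrate was added, plates held 15 min at room temperature, and luminescence read for 15 sec.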
Pf growth 48h: inhibits P. falciparum growth in the first generation, 48 h. P. falciparum luciferase growth in erythrocytes, 48 h. Potency, µM (titrated, usually from 28.7 µM), without a hit: top-dose activity change, negative = inhibition, actives largely listed as inhibitors. 5.9% of 310,000 active. AID 504832; further: potency means the concentration at half of the fitted maximal effect; on the % scale 0 is the no-effect control and ±100 the full control effect
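Compounds are pin-transferred into medium, infected erythrocytes (2% hematocrit, 0.1% parasitemia final) are added, and plates sit one parasite generation at 37 C in 5% CO2. Detection reagent is then added and luminescence measured.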
HCMV inh: inhibitors of human cytomegalovirus | HFF cells, HCMV-luciferase reporter, 72 h; hits give low values | activity change, negative = inhibition, % at 57.5 µM | 4.5% of 410,000 active | AID 1259415; in the data active means activity change below about -60%; inconclusive means no clear call, values can overlap the other calls; inactive means above about -39%; further: on the % scale 0 is the no-effect control and ±100 the full control effect
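Luciferase read-out from HCMV-luciferase-infected HFFs (MOI 1 PFU/cell) 72 h post infection at 37C; compounds added after 16 h cell attachment; activity normalized between buffer-only basal and Salinomycin (10uM) inhibitor controls.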
Pf growth 96h: P. falciparum growth inhibition at 96 hour, primary screen for plastid delayed-death inhibitors. Potency, µM (titrated, usually from 28.7 µM), for inactives: at the highest dose activity change, negative = inhibition, usual class: inhibitors. AID 504834. 6.9% of 320,000 active. P. falciparum luciferase reporter growth, 96 h; further: potency means the concentration at half of the fitted maximal effect; on the % scale 0 is the no-effect control and ±100 the full control effect
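Compounds incubated with erythrocytes infected by luciferase-expressing P. falciparum (2% hematocrit, 0.05% parasitemia final) for 96 hours, 37 C in 5% CO2. Growth inhibition scored as decreased luciferase luminescence.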
CHX counter: counter-screen for Shiga toxin inhibitors: cycloheximide protein synthesis inhibition; cell reporter, cycloheximide protein synthesis inhibition counterscreen; 12% of 300,000 active; max response, %; in the data active means max response mostly above about 13%, no sharp cut-off; inactive means mostly below about 14%; further: read at 38.3 µM for the half of the compounds with a filed dose; 0% is about no effect
Shiga inhibitor: inhibitors of Shiga toxin in Vero cells. Vero cells, Shiga toxin protein synthesis inhibition reporter. inhibition, % at 38.7 µM. 9.2% of 290,000 active; in the data active means inhibition mostly above about 28%, no sharp cut-off; inactive means mostly below about 43%; further: 0% is about no effect
Starred values were filed as active, the others as inactive; ? = inconclusive; . = not tested or not shown; [ ] = remark or other dose. Unless noted, the call rests on the fitted dose curve; in most records, active means well fitted inhibition curve with a large enough effect; inconclusive means small, poorly fitted or top-dose-only effect, or another doubt; inactive means no such curve, though single readings can be large or run the other way.

SMILES	HCV inhibitor	Pf growth 48h	HCMV inh	Pf growth 96h	CHX counter	Shiga inhibitor
COc1ccc(/C=C/c2c([N+](=O)[O-])c(=O)n(C)c(=O)n2C)c(OC)c1	11µM*	?	0	2%	3	3
COC(=O)c1cncn1Cc1ccccc1	11%	.	-8	.	.	.
CC1(C)CCC(=O)N2CC[C@H]3C[C@H](OC(=O)Nc4ccc5c(c4)OCO5)C[C@@H]1[C@H]32	2%	23%	37	115%	20*	23*
COc1ccc(CNS(=O)(=O)CCNC(=O)c2cccc(OC)c2)cc1	2%	-1%	29	-2%	.	.
COCCCN1C(=O)c2ccc(C(=O)Nc3ccc(C)cc3C)cc2C1=O	-1%	-8%[0.00184 µM]	-92*	-1%	-2	28
COc1cc2c(cc1OC)C(c1ccccc1)=NCC2	-23%	15%	91	?	1	-4
COc1ccc(CCNC(=O)c2cc(C(=O)c3cc(Cl)ccc3O)cn(CCc3ccc(OC)cc3)c2=O)cc1	?	1.7µM*	-39	0.52µM*	13	16
CCCc1cc(=O)[nH]c(Nc2ccc(C)c(O)c2)n1	.	.	2	.	.	.
COc1ccc(C(=O)CSC2=C(C#N)C3(CCCCC3)C(C#N)=C(N)N2)cc1	?	12µM*	-27	4%	-5	-18
C#C[C@]1(OC(C)=O)CC[C@H]2[C@@H]3CCC4=CC(=O)CC[C@@H]4[C@H]3CC[C@@]21C	.	.	.	.	6	-5
COc1ccc(C(=O)Nn2c(SCC(=O)NCc3ccccc3)nc3ccccc3c2=O)cc1	-3%	.	?	?	51*	44
Cc1ccc(C(=O)O/N=C(\N)Cc2ccc([N+](=O)[O-])cc2)c(Cl)c1	?	?	-15	-21%	9.8*	42
O=C(CNc1cc(S(=O)(=O)N2CCOCC2)ccc1N1CCCC1)NCc1ccco1	-9%	-13%	1	-5%	0	-6
Fc1ccc(Nc2ncnc3ccccc23)cc1	-27%	24%	-21	9%	22*	.
Cc1c(-c2cccc(NC(=O)Cc3ccccc3)c2)nc2ncccn12	.	.	-19	.	.	.
O=C(NCc1cccc(Cl)c1)C1Cc2c(-c3cccc(F)c3)ccnc2O1 (stereo not drawn)	.	.	-24	.	.	.
CCOc1ccc(Cn2c(CNS(=O)(=O)c3ccc([N+](=O)[O-])cc3)nc3cccnc32)cc1	.	.	-20	.	.	.
CC(=O)OC1(C)CC(C)C(=O)C(C(O)CC2CC(=O)NC(=O)C2)C1 (stereo not drawn)	0.5µM*	.	-105*	.	.	.
Cc1cccc(N2CCN(C(=O)CCNS(=O)(=O)c3ccc4c(c3)oc(=O)n4C)CC2)c1C	?	?	-39	1.3µM*	8	1
Cc1ccc(CN2COc3ccc4c(-c5ccccc5)cc(=O)oc4c3C2)cc1	.	.	-8	.	.	.
Cc1ccc(S(=O)(=O)c2nc(S(=O)(=O)c3ccc(C)cc3)c(N3CCN(CCO)CC3)s2)cc1	?	5.2µM*	-107*	-31%	-3	-7
C/C(=N\NC(N)=O)c1ccc(-n2ccnc2)cc1	12%	31%	30	-50%	-2	-9
C/C(CC(=O)Nc1ccccn1)=N\NC(=O)c1cccc(C)c1	10%	37%	31	12%	21*	40*
CC(=O)c1ccc(N2CCN(C(=O)CCCCn3c(=O)[nH]c4ccccc4c3=O)CC2)cc1	.	.	9	.	.	.
COc1ccc2nc(SCC(N)=O)[nH]c2c1	15%	11%	13	.	-2	8
SMILES	HCV inhibitor	Pf growth 48h	HCMV inh	Pf growth 96h	CHX counter	Shiga inhibitor
Cc1cccc(Nc2ccc([N+](=O)[O-])cc2C(=O)O)c1	5%	9%	-5	10%	28*	-7
CCOC(=O)N1CCC(NC(=O)c2cc(C(=O)Nc3cccc(C(F)(F)F)c3)ccc2CO)CC1	13µM*	-10%	?	2.3µM*	-2	13
Cc1cccc(C)c1OCC(O)Cn1nnc2ccccc21 (stereo not drawn)	?	17%	-1	-14%	16*	7
CCOc1ccc(NCc2cccn2-c2nnc(N3CCC(C(=O)NCCc4ccc(OC)c(OC)c4)CC3)s2)cc1	.	.	-85*	.	.	.
O=C(COC(=O)CNS(=O)(=O)c1ccc(Br)cc1Cl)NCCc1ccccc1	15%	8%	6	23%	-3	-2
COc1ccc(OC)c(Nc2nc(-c3sc(NC(=O)c4ccccc4)nc3C)cs2)c1	.	?	.	-22%	-2	35
S=c1nc2ccccc2c2nc(-c3ccccc3Cl)[nH]n12	-10%	1.5µM*	12	1.7µM*	12	29
Cc1oc(-c2ccccc2F)nc1CS(=O)(=O)CC(=O)NCCN1CCCC1	-3%	?	-34	38%	-3	-14
Cc1nc(C)c(-c2csc(Nc3cccc(O)c3)n2)s1	25µM*	33%	38	?	45*	35*
COc1cccc(C2c3cc4c(cc3OC(NNC(N)=O)C2C)OCO4)c1O (stereo not drawn)	-4%	.	-73*	.	.	.
O=c1c2[nH]c3ccccc3c2nc(SCc2cccc(F)c2)n1-c1ccccc1	.	.	44	.	.	.
COc1cc(CC(NC(C)=O)C(=O)NC2CCN(C(=O)C3CC3)CC2)cc(OC)c1 (stereo not drawn)	-1%	6%	-18	62%	-4	2
Cc1ccc2c(c1)COc1c3ccc(C(=O)NC(C)C)cc3nn1-2	?	104%	4	34%	35*	76*
Cc1ccc(NC(=O)C2CCCN(S(=O)(=O)c3ccc4[nH]c(=O)ccc4c3)C2)c(C)c1 (stereo not drawn)	1%	0%	-1	?	-2	-1
Cn1nc(C(=O)NCCc2ccc(Cl)cc2)c2c1-c1ccccc1SC2	.	.	2	.	.	.
NC(=O)CC(NC(=O)Cc1cccc2ccccc12)c1ccc(NCCc2ccccc2F)c([N+](=O)[O-])c1 (stereo not drawn)	14%	?	-81*	?	1	-5
CC(=O)Nc1cccc(/C(C)=N/NC(N)=S)c1	-21%	12%	57	44%	8	-9
CC(C)C(=O)N1N=C(c2ccc(NS(C)(=O)=O)cc2)CC1c1cccs1 (stereo not drawn)	?	-26%	50	?	-2	21
